{"source": "PubChem BioAssay (Tox21)", "note": "Records with an inconclusive call do not appear. Where a call stands in place of a potency, no number is given. The source made the active and inactive calls. The call rests on the fitted dose curve.", "data": [{"experiment": "p53 small molecule agonists, cell-based qHTS assay with rat liver microsomes (AID 1963578)", "conditions": "HCT-116 p53RE-bla, beta-lactamase ratio, 16 h; series mostly up to 66 µM", "text": "U.S. Tox21 Program National Center for Advancing Translational Sciences [NCATS] Division of Preclinical Innovation [DPI] U.S. Environmental Protection Agency [EPA] National Institutes of Environmental Health Sciences [NIEHS] National Toxicology Program [NTP] U.S. Food and Drug Administration [FDA] Tox21 Assay Overview: p53, a tumor suppressor protein, is activated following cellular insult, including DNA damage and other cellular stresses. The activation of p53 regulates cell fate by inducing DNA repair, cell cycle arrest, apoptosis, or cellular senescence. The activation of p53, therefore, is a good indicator of DNA damage and other cellular stresses. […] The activation of the reporter gene under culture conditions can be detected by fluorescence intensity. This cell line was used to screen the Tox21 10K compound library in the condition of presence of rat liver microsomes and to identify agonists that activate the p53 signaling pathway after in vitro metabolic activation (Ooka et al., Archive of Toxicology 96:1975-1987, 2022).\nTox21 Assay Protocol Summary: The p53RE-bla cells were dispensed at 4,000cells/3ul/well in 1536-well black-clear bottom plates. After the assay plates were incubated at 37 C, 5% CO2 incubator for 5 hours, 23 nL of compounds dissolved in DMSO, positive controls or DMSO only was transferred to the assay plate. Following compound addition, 3 uL of rat liver microsomes (Molecular Toxicology, Boone, NC) at final concentration of 0.5 mg/mL and 1uL of Beta-Nicotinamide adenine dinucleotide 2-phosphate (NADPH) at final concentration of 0.5 mg/mL were transferred to the assay plate. The plates were incubated at 37 C for 16 hours. 1 uL of LiveBLAzer detection mixture was added to each well and the plates were incubated at room temperature in the dark for 2 h.", "values": [{"molecule": "Cc1ccc(Nc2ccc(O)c3c2C(=O)c2ccccc2C3=O)cc1", "Potency": "inactive"}, {"molecule": "COS(=O)(=O)O", "Potency": "inactive"}, {"molecule": "CC(CO)CO", "Potency": "inactive"}, {"molecule": "COc1nc(N)nc2nc[nH]c12", "Potency": "inactive"}, {"molecule": "CC(=O)O[C@H]1C[C@@H]2CC[C@@]1(C)C2(C)C", "Potency": "inactive"}, {"molecule": "COC(=O)C1=C(C)NC(C)=C(C(=O)OCC(C)C)C1c1ccccc1[N+](=O)[O-]", "note": "(stereo not given)", "Potency": "inactive"}, {"molecule": "CC1=CC[C@@]23C[C@@H]1C(C)(C)[C@@H]2CC[C@H]3C", "Potency": "inactive"}, {"molecule": "COC(=O)c1cc(Cl)ccc1OC", "Potency": "inactive"}, {"molecule": "O=C(O)[C@H](O)[C@@H](O)[C@H](O[C@@H]1O[C@H](CO)[C@H](O)[C@H](O)[C@H]1O)[C@H](O)CO", "Potency": "inactive"}, {"molecule": "CC(=O)OC/C=C/c1ccccc1", "Potency": "inactive"}, {"molecule": "CCN(CC#N)c1cccc(C)c1", "Potency": "inactive"}, {"molecule": "O=Nc1ccc(NO)cc1", "Potency": "inactive"}, {"molecule": "CCC(C)(Oc1ccc(C2(c3ccc(OC(C)(CC)C(=O)O)cc3)CCCCC2)cc1)C(=O)O", "note": "(stereo not given)", "Potency": "inactive"}, {"molecule": "COC(=O)c1cc(S(N)(=O)=O)ccc1OC", "Potency": "inactive"}, {"molecule": "CCC(CO)(CO)CO", "Potency": "inactive"}, {"molecule": "CCC(=O)OCc1ccccc1", "Potency": "inactive"}, {"molecule": "CC1CC(=O)CC(C)(C)C1", "note": "(stereo not given)", "Potency": "inactive"}, {"molecule": "CCCCC(CC)COC(=O)CC(C(=O)OCC(CC)CCCC)S(=O)(=O)O", "note": "(stereo not given)", "Potency": "inactive"}, {"molecule": "Nc1cc([N+](=O)[O-])ccc1O", "Potency": "inactive"}, {"molecule": "CC(C)CC(C)(N)C#N", "note": "(stereo not given)", "Potency": "inactive"}, {"molecule": "CCCCCCCCc1ccc(Nc2ccc(CCCCCCCC)cc2)cc1", "Potency": "inactive"}, {"molecule": "OCCOCCN1CCN(C2=Nc3ccccc3Sc3ccccc32)CC1", "Potency": "inactive"}, {"molecule": "CCCCCCCCSCCO", "Potency": "inactive"}, {"molecule": "Cc1ccc(CO)cc1", "Potency": "inactive"}, {"molecule": "CCC(C)S", "note": "(stereo not given)", "activation": "1.35% [at 2.33 µM] (inactive)"}, {"molecule": "COc1cc(C(=O)N2CCCCCCC2)cc(OC)c1OC", "Potency": "inactive"}, {"molecule": "FC(F)(F)c1ccccc1", "Potency": "inactive"}, {"molecule": "O=[N+]([O-])c1ccc(F)cc1F", "Potency": "inactive"}, {"molecule": "C[C@@H]1CCN(C(=O)[C@H](CCCN=C(N)N)NS(=O)(=O)c2cccc3c2NC[C@H](C)C3)[C@@H](C(=O)O)C1", "Potency": "inactive"}, {"molecule": "CCCCC1CCC(=O)O1", "note": "(stereo not given)", "Potency": "inactive"}, {"molecule": "C#CC(O)CCC", "note": "(stereo not given)", "Potency": "inactive"}, {"molecule": "CCCOC(C)=O", "Potency": "inactive"}, {"molecule": "CNC(=O)Nc1ccc(Cl)c(Cl)c1", "Potency": "inactive"}, {"molecule": "COC(OC)OC", "Potency": "inactive"}, {"molecule": "O=C(O)CCc1ccccc1", "Potency": "inactive"}, {"molecule": "Nc1ccncc1N", "Potency": "inactive"}, {"molecule": "O=C1c2ccccc2C(=O)C1c1ccc2cc(S(=O)(=O)O)cc(S(=O)(=O)O)c2n1", "Potency": "inactive"}, {"molecule": "NC(=O)NNc1ccccc1", "Potency": "inactive"}, {"molecule": "Nc1cc(S(=O)(=O)O)cc2cc(S(=O)(=O)O)cc(O)c12", "Potency": "inactive"}, {"molecule": "Cc1ccc(C(C)(C)C)cc1", "Potency": "inactive"}]}]}
